Screening data from PubChem BioAssay.
Many of the other results were omitted from the sample, so hits are more common in it than they were.
RE007 growth inh = qHTS Assay for Inhibitors of the HIV-1 protein Vpr; S. pombe RE007 Vpr strain, BacTiter-Glo ATP luminescence, 24 h; Potency, µM (titrated, usually from 92.2 µM), actives largely listed as inhibitors; hit rate 0.21% among 360,000; active means well fitted falling curve with a large enough effect; inconclusive means small, poorly fitted or top-dose-only effect; inactive means no such curve, though single readings can be large or run the other way; further: nearly all actives have a fitted effect of over 50% in size
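Fission yeast RE007 carrying one integrated HIV-1 vpr copy, seeded at OD 0.01 in PMG+AL medium with 23 nL pinned compound. Grown 24 h at 30 degrees; viability read by BacTiter-Glo luminescence after 5 min.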
LmPK inhibitor = qHTS Assay for Inhibitors of Leishmania Mexicana Pyruvate Kinase (LmPK). Potency, µM (series often up to 57.5 µM), most hits filed as inhibitors. purified LmPK, Kinase-Glo ATP luminescence, 1 h. Q27686. hit rate 0.37% among 290,000
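Purified LmPK (0.1 nM) converted ADP (0.1 mM) to ATP with PEP (0.5 mM) in imidazole buffer pH 7.2 with KCl and MgCl2, 1 h at room temperature. ATP was read by Kinase-Glo luminescence; data normalized to uninhibited and no-enzyme controls.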
Tb PYK inh = qHTS of Trypanosoma Brucei Inhibitors; Potency, µM (highest dose often 76.8 µM), usual class: inhibitors; AID 624173, 2012; pyruvate kinase (Trypanosoma brucei), Q57TT1; hit rate 0.12% among 410,000; TbPYK enzyme, Kinase-Glo Plus ATP luminescence, 45 min; further: nearly all actives have a fitted effect of over 50% in size
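Luminescence from Kinase-Glo Plus, added after a 45-minute room-temperature reaction, served as the end-point read-out. The enzyme and substrate were preincubated with compound before ADP (130 uM final) initiated turnover. Concentration-effect curves came from normalized qHTS data.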
Shiga inhibitor = A qHTS for Small Molecule Inhibitors of Shiga Toxin | hit rate 9.2% among 290,000 | Vero cells, Shiga toxin protein synthesis inhibition reporter | inhibition, % at 38.7 µM | AID 2315, 2010; in the data active means inhibition mostly above about 28%, no sharp cut-off; inactive means mostly below about 43%
Cycloheximide cs = Cycloheximide Counterscreen for Small Molecule Inhibitors of Shiga Toxin; AID 2314, 2010; max response, %; hit rate 12% among 300,000; cell reporter, cycloheximide protein synthesis inhibition counterscreen; in the data active means max response mostly above about 13%, no sharp cut-off; inactive means mostly below about 14%; further: read at 38.3 µM for the half of the compounds with a filed dose
FBPA Giardia inh = qHTS Assay for Inhibitors of Fructose-1,6-bisphosphate Aldolase from Giardia Lamblia; hit rate 0.71% among 290,000; purified Giardia FBPA; Potency, µM (titrated, usually from 59.6 µM), most hits filed as inhibitors; further: nearly all actives have a fitted effect of over 55% in size
Target sequence (A8B2U2 whole entry, looked up): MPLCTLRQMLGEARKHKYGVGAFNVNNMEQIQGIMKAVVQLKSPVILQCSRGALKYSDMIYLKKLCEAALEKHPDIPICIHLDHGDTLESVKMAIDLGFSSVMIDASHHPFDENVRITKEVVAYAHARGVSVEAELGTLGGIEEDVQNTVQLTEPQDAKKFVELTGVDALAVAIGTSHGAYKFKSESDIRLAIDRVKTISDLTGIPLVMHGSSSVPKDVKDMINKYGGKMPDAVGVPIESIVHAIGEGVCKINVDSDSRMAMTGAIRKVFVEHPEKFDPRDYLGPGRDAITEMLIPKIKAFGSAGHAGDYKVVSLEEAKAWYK
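Giardia FBPA (40 nM reagent) was preincubated 10 min at RT with compound (up to 57.5 uM final), then substrate plus GAPDH/TPI/NAD/arsenate coupling system with diaphorase/resazurin was added; resorufin fluorescence (525/598 nm) was read after 20 min.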
Hits are given with their value; 0 = inactive; ? = inconclusive; - = no result given; [ ] = another dose, or the depositor's remark. Unless noted, the call rests on the fitted dose curve; in most records, active means well fitted curve in the direction sought with a large enough effect; inconclusive means small, poorly fitted or top-dose-only effect, or another doubt; inactive means no such curve, though single readings can be large; an effect the other way counts as inactive or inconclusive.

SMILES	RE007 growth inh	LmPK inhibitor	Tb PYK inh	Shiga inhibitor	Cycloheximide cs	FBPA Giardia inh
O=C(NC(=S)Nc1ccc(N2CCOCC2)c(Cl)c1)C(c1ccccc1)c1ccccc1	0	0	0	0	0	0
O=C(c1cc(COc2c(F)cccc2F)on1)N1CCC(c2ccccc2F)C1 (stereo not given)	0	0	0	90	36	0
CCOC(=O)NC(=O)/C(C#N)=C/c1ccc(N(C)C)cc1	0	0	0	0	36	0
CCc1ccc(NC(=O)CSc2nc(N)c(NC(=O)c3ccc(F)c(F)c3)c(=O)[nH]2)cc1	0	0	0	24.9	17.0	0
OCCc1ccc(O)c(-n2nc3ccccc3n2)c1	0	0	0	58.9	22.3	0
CSCc1ccc(C(=O)NC2CC(C)(C)Cc3c2cnn3-c2ccc(F)cc2)o1 (stereo not given)	0	0	0	0	28.0	0
CN1CCc2c(sc(NC(=O)c3ccco3)c2C(N)=O)C1	0	0	0	0	17.2	0
CCCC(=O)Nc1nc(-c2ccc(OC)cc2)cs1	0	0	0	138	40	0
COc1ccc(OC)c(C=NNC(=O)NN=Cc2cc(OC)ccc2OC)c1	0	-	0	-	-	-
CNC(=S)N/N=C/c1ccc(N(C)C)cc1	0	0	0	77	54	0
COc1ccc(-c2nnc(SCC(=O)Nc3cc(OC)ccc3OC)nc2-c2ccc(OC)cc2)cc1	-	-	0	-	-	-
O=C(Nc1nc2nccc(-c3ccccc3)n2n1)c1ccccc1	0	0	0	0	22	0
COc1cc2ccccc2cc1C(=O)Nc1ccccc1Cl	0	0	0	71	86	?
CC[C@H]1C2=C3C(CC[C@H]4C(OCc5ccc(F)cc5C(F)(F)F)OC[C@](C)([C@@H]34)N(C(=O)OC(C)(C)C)C2)C(COC)C1COC (stereo not given in full)	-	-	-	-	-	0
O=C(Nc1nccs1)c1ccc(COc2ccc(F)cc2)o1	0	0	0	0	32	0
COCn1c(COc2ccc3ccccc3c2)nc2ccccc21	0	0	0	77	22	0
COC(=O)C1=C(C(=O)OC)[C@@H]2N(C)c3ccccc3[C@@]23C[C@@H](CO)N(C(=O)c2ccco2)C3=N1	-	0[11.5 µM]	-	-	-	0[12.9 µM]
C=CCN1C(=O)S/C(=C\c2ccc(N3CCOCC3)cc2C)C1=O	0	0	0	0	35	0
CCOC(=O)c1ccc(NC(=O)C(CC)Sc2nncn3c2cc2oc(C)cc23)cc1 (stereo not given)	-	-	0	-	-	-
CCCCNC(=O)C1CCC(CNS(=O)(=O)c2ccc(Cl)cc2)CC1 (stereo not given)	-	-	0	-	-	-
O=C(NCCc1ccccc1)c1noc2c1CCCCC2	?	0	0	95.8	34.9	0
CC(C)=NNc1nc(-c2ccc([N+](=O)[O-])cc2)cs1	0	0	0	18	22	0
CN1CCN(c2ccc(NC(=O)c3ccc(Oc4ccccc4)cc3)cc2)CC1	0	0	0	31	0	0
CC(C)[C@H](NC(=O)c1ccccc1F)C(=O)Nc1ccc2c(c1)OCO2	0	-	0	-	-	-
Cc1cc([N+](=O)[O-])ccc1N=Nc1c(N)[nH]n(-c2ccccc2)c1=O	0	0	0	0	0	0
SMILES	RE007 growth inh	LmPK inhibitor	Tb PYK inh	Shiga inhibitor	Cycloheximide cs	FBPA Giardia inh
Nc1ccc(C(=O)Oc2ccccc2)c(O)c1	-	-	0	-	-	0
O=C(/C=C\Nc1ccc(Br)cc1)c1cccnc1	0	0	0	75.6	56.9	0
Cc1cccc2cc(C#N)c(NCCNC(=O)COc3ccccc3)nc12	0	0	0	0	0	16µM
O=C(OCC(=O)c1c[nH]c2ccccc12)c1ccco1	0	0	0	88	68	0
Cn1cc(-c2nc3cncnc3n(Cc3ccccc3Cl)c2=O)c2ccccc21	-	-	-	-	-	0
O=C(NCCCCN1CCN(c2cccc(Cl)c2Cl)CC1)c1ccc2c(c1)Cc1ccccc1-2	-	-	-	0	0	0
CC1CCC(NC(=O)c2ccc3nc[nH]c3c2)CC1 (stereo not given)	0	0	0	47.0	40.7	0
Cc1nn(-c2ccccc2)c(Cl)c1/C=N/Nc1nnc(C)c(=O)[nH]1	0	0	0	0	0	0
Cc1ccc(C(=O)NCCSC(C)(C)C)cc1	0	0	0	0	43	0
COc1ccccc1CNC(=O)C(=O)NCC(c1cccs1)S(=O)(=O)c1ccc(F)cc1 (stereo not given)	-	-	0	-	-	-
CC1=NN(C(=O)c2ccc(C)cc2)C(O)(C(F)(F)OC(F)(F)F)C1 (stereo not given)	0	0	0	72	31	0
Cc1ccc(N(C)C(CNS(=O)(=O)c2ccccc2)c2ccccc2)cc1 (stereo not given)	-	-	0	-	-	-
CC(=O)C(Sc1nc(N(C)C)nc(N(C)C)n1)C(=O)Nc1ccccc1 (stereo not given)	0	0	0	0	0	0
C/C(N)=C(/C#N)C(=O)CSc1ncnc2ccccc12	0	0	0	0	0	0
NC(=O)c1c(NC(=O)c2noc3c2CCCC3)sc2c1CCCC2	-	-	0	-	-	-
CCOC(=O)Cn1cnc2c(sc3nc(C)cc(C)c32)c1=O	0	0	0	0	20	0
COc1cc(-c2nnc(SCc3c(F)cccc3Cl)o2)cc(OC)c1OC	0	0	0	0	0	0
COc1ccc(C2CC(O)(c3ccccc3)Oc3c(C)ccc(C(C)C)c32)cc1 (stereo not given)	-	-	-	0	0	0
CCN1CCN(C2=C(NS(=O)(=O)c3ccc(NC(C)=O)cc3)C(=O)c3ccccc3C2=O)CC1	0	0	0	0	0	-
O=C(Nc1nc2c(s1)CN(Cc1ccccc1)CC2)C1CCC1	0	0	0	74	31	0
N/C(=N\N=C\c1ccc([N+](=O)[O-])cc1)c1nonc1N	0	0	0	91.4	51.1	0
O=C(CN1CC(=O)Nc2ccccc21)Nc1ccc(F)c(F)c1	0	0	0	75	30	?
CCC(C)/C(C)=N/NC(=O)CSc1nc2ccccc2[nH]1 (stereo not given)	0	0	0	67	0	0
COc1ccc(CNc2ccc3c(c2)ncn3C)cc1OC	0	0	0	0	0	0
Nc1ccc(NC(=O)c2cccs2)c(Cl)c1	0	0	0	55	32	0
SMILES	RE007 growth inh	LmPK inhibitor	Tb PYK inh	Shiga inhibitor	Cycloheximide cs	FBPA Giardia inh
Cn1ccc2c(-c3cccnc3)cc3c(c21)C1CCC3O1 (stereo not given)	0	-	0	-	-	-
COc1ccccc1C1=NN(C(=O)c2ccccc2)C(c2ccc(Br)cc2)C1 (stereo not given)	0	0	0	0	17	0
Cn1cc2cccc([N+](=O)[O-])c2n1	0	0	0	0	0	0
COc1cccc(NC(=O)C(=O)NCCc2ccc(F)cc2)c1	0	0	0	91	41	0
FC(F)Oc1ccc(NC(=S)NCc2ccccc2)cc1Cl	0	0	0	0	0	0
O=S(=O)(c1ccc(-n2cnnn2)cc1)N1CCN(c2cccc(C(F)(F)F)c2)CC1	-	-	0	-	-	-
Cc1ccnc(NC(=O)c2ccc(Cl)c(NC(=O)c3ccccc3C)c2)c1	0	0	0	0	16	0
CC(=O)Nc1nc(C)c(-c2csc(Nc3cccc(C(C)=O)c3)n2)s1	0	0	0	0	0	0
Cc1ccc(Nc2nc(N)nc(CSC(=S)N3CCN(c4ccccc4)CC3)n2)cc1	0	0	0	0	0	0
COc1ccc(-n2nc(C(=O)O)c3csc(N)c3c2=O)cc1	-	-	-	0	0	-
C=CCn1c(C)c(C(C)=O)c(N2CCN(C(c3ccccc3)c3ccccc3)CC2)nc1=S	0	0	0	0	0	0
O=C(Nc1ccc(-c2nc3cc(Cl)ccc3o2)cc1)C1CCCO1 (stereo not given)	0	0	0	70	30	0
N#Cc1c(-c2ccco2)cc(-c2cccnc2)nc1N	0	0	0	0	0	?
CCOc1ccc(OC(=O)c2sc3ncn(Cc4cccc(F)c4)c(=O)c3c2C)cc1	-	-	0	-	-	-
